9 compounds from ChEMBL document CHEMBL1201862, “PubChem BioAssay data set” (2004) can be followed below.

Broadly, the GI50 is the concentration at which growth is held to half of that of the control.

The target of assay [1] is Pyruvate kinase PKM (Homo sapiens) (UniProt P14618). The assay is described as follows: qHTS Assay for Activators of Human Muscle Pyruvate Kinase. The format is functional. Background: qHTS replaces the single test concentration by a dilution series.
The target of assay [2] is Hypoxia-inducible factor 1-alpha (Homo sapiens) (UniProt Q16665). The assay is described as follows: qHTS Assay for Identification of Small Molecule Agonists for Hypoxia Response Element Signaling Pathway. [Related pubchem assays: 915 ]. The class given is functional.
Chain of Hypoxia-inducible factor 1-alpha (Homo sapiens) (Q16665 whole entry, looked up): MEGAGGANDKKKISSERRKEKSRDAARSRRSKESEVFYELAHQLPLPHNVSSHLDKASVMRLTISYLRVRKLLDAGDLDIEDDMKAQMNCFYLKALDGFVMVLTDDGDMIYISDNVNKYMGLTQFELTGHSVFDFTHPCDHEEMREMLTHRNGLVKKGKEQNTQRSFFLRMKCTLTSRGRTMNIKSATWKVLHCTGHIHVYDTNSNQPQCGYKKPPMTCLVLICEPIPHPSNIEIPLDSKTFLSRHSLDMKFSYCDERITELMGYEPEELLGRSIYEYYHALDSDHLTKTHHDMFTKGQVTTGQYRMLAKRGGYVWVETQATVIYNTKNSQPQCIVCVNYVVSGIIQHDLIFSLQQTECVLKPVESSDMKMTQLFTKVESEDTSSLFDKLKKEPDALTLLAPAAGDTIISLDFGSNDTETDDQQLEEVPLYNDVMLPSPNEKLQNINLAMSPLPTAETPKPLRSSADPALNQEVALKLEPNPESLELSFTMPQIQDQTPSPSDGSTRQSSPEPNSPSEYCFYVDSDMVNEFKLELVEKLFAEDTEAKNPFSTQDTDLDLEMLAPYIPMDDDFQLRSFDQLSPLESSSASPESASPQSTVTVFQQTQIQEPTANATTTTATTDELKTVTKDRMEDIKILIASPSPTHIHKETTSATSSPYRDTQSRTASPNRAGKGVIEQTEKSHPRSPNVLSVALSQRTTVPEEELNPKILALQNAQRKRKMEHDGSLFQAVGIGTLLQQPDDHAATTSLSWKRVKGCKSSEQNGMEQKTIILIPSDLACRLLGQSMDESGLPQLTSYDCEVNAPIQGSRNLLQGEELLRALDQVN
Assay [3] addresses T1, M-phase phosphoprotein 8 (Homo sapiens) (UniProt Q99549).
T1 sequence (whole entry): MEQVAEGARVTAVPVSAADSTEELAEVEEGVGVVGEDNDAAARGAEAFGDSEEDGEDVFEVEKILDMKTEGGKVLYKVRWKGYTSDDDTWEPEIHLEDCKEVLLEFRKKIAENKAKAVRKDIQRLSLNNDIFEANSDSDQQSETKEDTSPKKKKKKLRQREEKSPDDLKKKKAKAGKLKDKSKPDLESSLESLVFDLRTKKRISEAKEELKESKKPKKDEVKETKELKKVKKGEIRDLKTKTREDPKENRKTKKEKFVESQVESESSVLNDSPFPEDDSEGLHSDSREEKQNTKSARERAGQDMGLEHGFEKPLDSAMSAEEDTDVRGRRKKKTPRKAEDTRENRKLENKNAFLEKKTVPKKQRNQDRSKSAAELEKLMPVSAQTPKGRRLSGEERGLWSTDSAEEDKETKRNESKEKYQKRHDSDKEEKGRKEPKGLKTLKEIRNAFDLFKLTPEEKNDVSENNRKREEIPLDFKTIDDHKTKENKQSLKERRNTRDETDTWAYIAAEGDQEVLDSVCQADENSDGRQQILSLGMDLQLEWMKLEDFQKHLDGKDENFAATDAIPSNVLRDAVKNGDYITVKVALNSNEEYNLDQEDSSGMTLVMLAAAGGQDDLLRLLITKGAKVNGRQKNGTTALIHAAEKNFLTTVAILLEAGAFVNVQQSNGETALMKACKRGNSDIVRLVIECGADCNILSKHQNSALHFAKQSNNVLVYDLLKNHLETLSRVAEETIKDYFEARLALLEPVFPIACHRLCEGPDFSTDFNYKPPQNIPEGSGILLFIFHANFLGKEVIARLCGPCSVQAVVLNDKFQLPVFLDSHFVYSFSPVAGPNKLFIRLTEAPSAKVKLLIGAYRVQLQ

Assay [4] has as its target ATPase family AAA domain-containing protein 5 (Homo sapiens) (UniProt Q96QE3). The assay is described as follows: qHTS screen for small molecules that inhibit ELG1-dependent DNA repair in human embryonic kidney (HEK293T) cells expressing luciferase-tagged ELG1: Hit Confirmation using MMS Stimulated ELG1. The format is functional.
Assay [5] is described as follows: small-molecule DNA binding by polarization – biochemical, fluorescence polarization, cherry-pick, counter-screen for EWS/Fli inhibitor project, dose response (AID 720586). (In general: Polarisation of emitted light reports the rotation of a fluorescent probe.)
Assay [6] concerns the target T2, DNA polymerase eta (Homo sapiens) (UniProt Q9Y253).
T2 sequence (whole entry): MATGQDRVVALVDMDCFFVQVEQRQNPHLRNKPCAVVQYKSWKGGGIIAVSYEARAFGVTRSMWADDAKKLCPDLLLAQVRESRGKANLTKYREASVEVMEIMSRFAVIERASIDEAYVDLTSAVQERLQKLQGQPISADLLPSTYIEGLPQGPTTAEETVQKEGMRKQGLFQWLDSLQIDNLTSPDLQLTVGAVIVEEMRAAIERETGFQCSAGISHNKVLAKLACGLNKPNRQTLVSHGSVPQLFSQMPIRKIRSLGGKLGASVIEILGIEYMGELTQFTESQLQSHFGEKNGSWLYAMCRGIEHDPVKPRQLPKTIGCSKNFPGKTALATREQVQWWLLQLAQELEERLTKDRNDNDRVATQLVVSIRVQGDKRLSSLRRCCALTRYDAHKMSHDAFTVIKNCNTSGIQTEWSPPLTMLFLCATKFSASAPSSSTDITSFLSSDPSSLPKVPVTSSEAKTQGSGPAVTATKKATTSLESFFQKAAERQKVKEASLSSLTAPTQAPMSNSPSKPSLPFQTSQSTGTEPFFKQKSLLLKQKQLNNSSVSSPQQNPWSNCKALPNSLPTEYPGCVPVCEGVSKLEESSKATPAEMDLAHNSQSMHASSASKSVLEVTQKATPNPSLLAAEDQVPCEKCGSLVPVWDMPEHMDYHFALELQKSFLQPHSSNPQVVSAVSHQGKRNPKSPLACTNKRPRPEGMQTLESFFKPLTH
The assay can be described thus: qHTS for Inhibitors of Polymerase Eta: Confirmatory Assay for Cherry-picked Compounds. The class given is functional.

Assay [7] concerns the target Nuclear factor erythroid 2-related factor 2 (Homo sapiens) (UniProt Q16236).
Assay [8] addresses T3, DNA polymerase kappa (Homo sapiens) (UniProt Q9UBT6).
T3 sequence (whole entry): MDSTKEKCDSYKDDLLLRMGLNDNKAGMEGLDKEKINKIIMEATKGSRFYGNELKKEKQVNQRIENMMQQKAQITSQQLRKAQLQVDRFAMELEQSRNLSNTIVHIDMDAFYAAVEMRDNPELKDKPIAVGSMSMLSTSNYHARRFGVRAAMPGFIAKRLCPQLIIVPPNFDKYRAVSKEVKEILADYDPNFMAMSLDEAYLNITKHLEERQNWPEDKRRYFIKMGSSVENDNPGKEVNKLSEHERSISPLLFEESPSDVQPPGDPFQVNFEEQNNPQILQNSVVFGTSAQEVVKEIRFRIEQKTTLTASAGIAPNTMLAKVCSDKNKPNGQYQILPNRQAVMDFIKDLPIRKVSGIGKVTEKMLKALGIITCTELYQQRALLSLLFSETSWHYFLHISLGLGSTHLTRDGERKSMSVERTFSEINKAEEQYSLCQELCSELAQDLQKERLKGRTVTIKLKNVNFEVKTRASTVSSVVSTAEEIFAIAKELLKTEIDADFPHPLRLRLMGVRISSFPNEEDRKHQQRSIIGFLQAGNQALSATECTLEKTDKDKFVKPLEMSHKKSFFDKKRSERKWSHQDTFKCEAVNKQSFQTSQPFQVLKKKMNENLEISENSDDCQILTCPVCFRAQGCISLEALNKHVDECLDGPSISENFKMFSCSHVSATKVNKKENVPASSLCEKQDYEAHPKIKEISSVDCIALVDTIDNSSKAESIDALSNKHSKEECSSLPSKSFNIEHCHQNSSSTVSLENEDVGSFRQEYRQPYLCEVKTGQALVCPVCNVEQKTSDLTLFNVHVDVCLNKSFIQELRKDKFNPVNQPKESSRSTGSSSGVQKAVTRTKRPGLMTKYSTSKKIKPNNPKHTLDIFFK

“And” between values parts separate entries of the source, which are not always exact repeats. Identical values can stand only once. Only a part of the results of these assays is listed, not drawn at random. For part of these data: Results with a measured potency or affinity are listed apart. The source made the active and inactive calls. Unless noted, the rule behind the calls is not given here.

Chain of ATPase family AAA domain-containing protein 5 (Homo sapiens) (Q96QE3 whole entry, the tested form may be a part): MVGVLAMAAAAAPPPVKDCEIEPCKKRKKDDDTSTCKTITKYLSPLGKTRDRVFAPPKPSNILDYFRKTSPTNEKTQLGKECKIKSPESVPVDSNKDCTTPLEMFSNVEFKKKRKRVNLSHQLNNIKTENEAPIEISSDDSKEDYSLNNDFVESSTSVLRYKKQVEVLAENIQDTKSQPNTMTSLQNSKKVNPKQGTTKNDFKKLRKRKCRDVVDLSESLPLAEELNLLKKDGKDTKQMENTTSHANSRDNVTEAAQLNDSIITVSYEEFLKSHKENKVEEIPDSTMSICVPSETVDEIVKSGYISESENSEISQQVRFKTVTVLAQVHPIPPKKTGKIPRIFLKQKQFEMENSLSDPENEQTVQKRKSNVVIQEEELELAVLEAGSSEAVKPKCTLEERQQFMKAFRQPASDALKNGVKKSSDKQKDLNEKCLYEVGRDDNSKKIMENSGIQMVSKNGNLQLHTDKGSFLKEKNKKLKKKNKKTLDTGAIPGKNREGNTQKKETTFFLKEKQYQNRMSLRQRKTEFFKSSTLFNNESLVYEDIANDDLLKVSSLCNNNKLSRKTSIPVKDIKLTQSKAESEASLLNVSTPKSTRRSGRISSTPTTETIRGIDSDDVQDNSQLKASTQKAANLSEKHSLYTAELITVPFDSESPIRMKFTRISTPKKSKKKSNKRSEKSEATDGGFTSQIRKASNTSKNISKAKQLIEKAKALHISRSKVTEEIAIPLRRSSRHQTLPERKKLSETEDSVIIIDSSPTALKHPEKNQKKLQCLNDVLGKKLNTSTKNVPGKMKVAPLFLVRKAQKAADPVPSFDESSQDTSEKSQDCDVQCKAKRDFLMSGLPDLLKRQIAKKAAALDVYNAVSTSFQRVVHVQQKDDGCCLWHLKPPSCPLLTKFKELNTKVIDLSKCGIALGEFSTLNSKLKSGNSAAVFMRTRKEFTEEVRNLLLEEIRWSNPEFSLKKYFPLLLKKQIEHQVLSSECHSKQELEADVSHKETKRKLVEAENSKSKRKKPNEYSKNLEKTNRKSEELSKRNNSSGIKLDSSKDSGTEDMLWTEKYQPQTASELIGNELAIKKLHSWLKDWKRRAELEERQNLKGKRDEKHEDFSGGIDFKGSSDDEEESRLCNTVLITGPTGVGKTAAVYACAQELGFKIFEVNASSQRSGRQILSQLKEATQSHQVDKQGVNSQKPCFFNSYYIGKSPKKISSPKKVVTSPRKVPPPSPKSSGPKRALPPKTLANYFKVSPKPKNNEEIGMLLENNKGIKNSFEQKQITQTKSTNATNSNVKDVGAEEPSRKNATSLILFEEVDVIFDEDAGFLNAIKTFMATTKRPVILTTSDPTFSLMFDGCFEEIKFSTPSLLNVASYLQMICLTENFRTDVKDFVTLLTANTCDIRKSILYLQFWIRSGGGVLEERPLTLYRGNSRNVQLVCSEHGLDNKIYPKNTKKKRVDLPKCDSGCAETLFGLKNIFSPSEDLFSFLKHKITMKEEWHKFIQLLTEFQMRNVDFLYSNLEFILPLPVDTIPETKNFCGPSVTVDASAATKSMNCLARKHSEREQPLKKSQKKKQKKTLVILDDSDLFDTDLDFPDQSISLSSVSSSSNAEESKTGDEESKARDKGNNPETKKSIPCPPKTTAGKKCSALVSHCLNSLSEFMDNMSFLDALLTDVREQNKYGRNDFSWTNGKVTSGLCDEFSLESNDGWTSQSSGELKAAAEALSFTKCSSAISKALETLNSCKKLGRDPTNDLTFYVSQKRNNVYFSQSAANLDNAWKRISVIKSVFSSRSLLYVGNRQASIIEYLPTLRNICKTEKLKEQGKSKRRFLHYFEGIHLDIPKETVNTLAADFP
Chain of Pyruvate kinase PKM (Homo sapiens) (P14618 2-531 limits assumed): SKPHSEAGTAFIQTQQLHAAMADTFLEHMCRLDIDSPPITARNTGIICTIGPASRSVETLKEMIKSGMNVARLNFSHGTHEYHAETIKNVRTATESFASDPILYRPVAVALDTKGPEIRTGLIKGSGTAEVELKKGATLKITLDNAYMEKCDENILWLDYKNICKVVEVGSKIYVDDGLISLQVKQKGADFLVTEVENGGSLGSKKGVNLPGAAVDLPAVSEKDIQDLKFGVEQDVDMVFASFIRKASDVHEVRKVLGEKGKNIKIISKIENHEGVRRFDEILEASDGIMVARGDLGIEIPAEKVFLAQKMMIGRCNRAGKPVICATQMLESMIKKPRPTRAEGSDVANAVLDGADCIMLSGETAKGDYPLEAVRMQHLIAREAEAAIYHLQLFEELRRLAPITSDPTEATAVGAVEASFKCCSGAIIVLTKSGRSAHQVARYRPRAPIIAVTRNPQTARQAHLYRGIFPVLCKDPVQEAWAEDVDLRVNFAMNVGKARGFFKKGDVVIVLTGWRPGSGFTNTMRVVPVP
Chain of Nuclear factor erythroid 2-related factor 2 (Homo sapiens) (Q16236 whole entry): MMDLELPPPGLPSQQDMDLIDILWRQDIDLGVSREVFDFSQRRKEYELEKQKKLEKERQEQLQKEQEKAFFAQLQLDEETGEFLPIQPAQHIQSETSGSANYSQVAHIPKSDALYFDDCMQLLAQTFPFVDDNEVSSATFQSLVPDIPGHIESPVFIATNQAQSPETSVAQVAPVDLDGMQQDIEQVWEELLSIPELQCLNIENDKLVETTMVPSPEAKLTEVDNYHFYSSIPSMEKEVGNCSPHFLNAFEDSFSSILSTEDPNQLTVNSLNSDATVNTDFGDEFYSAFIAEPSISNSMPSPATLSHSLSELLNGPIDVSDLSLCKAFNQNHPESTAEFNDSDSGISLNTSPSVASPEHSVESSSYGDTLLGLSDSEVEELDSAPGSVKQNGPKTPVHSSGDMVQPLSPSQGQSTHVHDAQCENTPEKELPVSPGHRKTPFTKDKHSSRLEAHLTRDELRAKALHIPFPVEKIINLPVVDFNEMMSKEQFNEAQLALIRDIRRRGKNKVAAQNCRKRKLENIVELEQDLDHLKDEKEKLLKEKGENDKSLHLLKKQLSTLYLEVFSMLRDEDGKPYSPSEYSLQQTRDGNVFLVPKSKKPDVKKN

Turning to `N[C@H](CCC(=O)O)C(=O)O`, the Potency entry in assay [1] was “inactive”. Take `O=C(O)Cc1ccccc1Nc1c(Cl)cccc1Cl`: the Potency in assay [2] is 6.31 µM (active) and 25.1 µM (active). Moreover, the Potency result in assay [3] was “inactive”. `O=C(O)c1cc(/N=N/c2ccc(S(=O)(=O)Nc3ccccn3)cc2)ccc1O`: in [4], the Potency result was “inactive”.

In the case of `COc1ccc(C2=Nn3c(nnc3-c3ccccc3F)SC2)cc1OC1CCOC1` (configuration not stated), the AbsAC35 in assay [5] is 137 µM (active). With `Nc1nc2cc3c(cc2cc1C(=O)NCCc1c[nH]c2ccccc12)OCO3`, the AbsAC35 in assay [5] was 251 µM (active).

Take `CC(C)(O)c1ccccc1CC[C@@H](SCC1(CC(=O)O)CC1)c1cccc(/C=C/c2ccc3ccc(Cl)cc3n2)c1`: the Potency in assay [6] was 213 µM (active). For the compound CISPLATIN, CHEMBL11359, the values for the 50% growth inhibitory concentration (GI50) in the assay with P388/ADR, in the assay on SN12K1 and with P388 were 0.561 µM, 4.06 µM and 0.248 µM, respectively. In the case of `CC(=O)OCc1ccccc1`, the Potency in assay [7] is 30.6 µM (active). Consider `Cc1cc(C)c(NC(=O)Cn2c(=O)n(Cc3ccc(C(=O)NCc4ccco4)cc3)c(=O)c3sccc32)c(C)c1`, for which the Potency in assay [8] is 299 µM (active).
